The target of assay [1] is Bile acid receptor (Homo sapiens) (UniProt Q96RI1). Kind of assay: ATG_IR1_CIS: Attagene CIS-FACTORIAL HepG2 Assay for human Nuclear Receptor Subfamily 1 Group H Member 4 (NR1H4), IR1 submotif (AID 2282946). As to conditions: IR1 reporter transcription, actives raise or lower the signal. In outline:
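HepG2 cells transiently transfected with multiplexed cis-element reporter units read endogenous transcription factor activity. After 24 h compound exposure, reporter mRNA was quantified by RT-PCR, fluorescent labelling, HpaI digestion and capillary electrophoresis; bidirectional fitting versus DMSO baseline.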

Assay [2] in a line: ATG_GRE_CIS: Attagene CIS-FACTORIAL HepG2 Assay for human Glucocorticoid Response Elements (GRE) (AID 2282947). As to conditions: HepG2 GRE cis-reporter, Attagene multiplex mRNA; actives raise or lower the signal. A digest of the protocol: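 Reporter transcripts read by RT-PCR with capillary electrophoresis fluorescence after a 24 h chemical exposure of HepG2 cells transiently transfected with multiple cis-element reporter units. Gain or loss fitted against DMSO.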

Assay [3] is described as follows: ATG_ISRE_CIS: Attagene CIS-FACTORIAL HepG2 Assay for human Interferon Regulatory Factor 1 (IRF1) binding to an Interferon-Stimulated Response Element (ISRE) (AID 2282948). The note with it: HepG2 ISRE cis-reporter (Attagene), mRNA transcription readout; actives raise or lower the signal. In outline: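 Read-out: fluorescent RT-PCR products resolved by capillary electrophoresis, reporting endogenous transcription factor activity via ISRE-driven reporter mRNA in transfected HepG2 cells dosed for 24 h; gain or loss fitted relative to DMSO.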

Assay [4] is described as follows: ATG_M_32_CIS: Attagene CIS-FACTORIAL HepG2 Assay for M32 Transcription Factor (Internal Marker) (AID 2282949).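 Also: background control marker of the multiplexed CIS panel rather than a real target.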 As to conditions: HepG2 Attagene cis-factorial M32 reporter, mRNA; actives raise or lower the signal. A digest of the protocol: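 HepG2 human liver cells transiently transfected with cis-promoter-driven multiple reporter transcription units, dosed 24 h. Reporter mRNA quantified by RT-PCR, FAM-labelled primer extension, HpaI digest and capillary electrophoresis; bidirectional fit versus DMSO baseline.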

Assay [5] can be described thus: ATG_M_06_CIS: Attagene CIS-FACTORIAL HepG2 Assay for M06 Transcription Factor (Internal Marker) (AID 2282950). As to conditions: HepG2 Attagene CIS-FACTORIAL M06 internal marker reporter; actives raise or lower the signal. A digest of the protocol:
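Fluorescence-labelled RT-PCR products from cis-promoter reporter units, cut with HpaI and resolved by capillary electrophoresis, give the signal. Cells are human HepG2, dosed for 24 h. Serves as background control, fitted relative to DMSO.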

Assay [6] deals with Hepatocyte nuclear factor 6 (Homo sapiens) (UniProt Q9UBC0). Description: ATG_HNF6_CIS: Attagene CIS-FACTORIAL HepG2 Assay for human Hepatocyte Nuclear Factor 6 (HNF6) (AID 2282952). As to conditions: HepG2 Attagene cis-factorial HNF6 reporter transcription; actives raise or lower the signal. A digest of the protocol:
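Readout: fluorescent reporter-transcript fragments resolved by capillary electrophoresis after RT-PCR, reflecting endogenous factor activity in transfected HepG2. Exposure 24 h. Gain or loss of signal fitted bidirectionally against DMSO.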

Assay [7] deals with Heat shock factor protein 1 (Homo sapiens) (UniProt Q00613). Kind of assay: ATG_HSE_CIS: Attagene CIS-FACTORIAL HepG2 Assay for human Heat Shock Transcription Factor 1 (HSE) (AID 2282953). As to conditions: HepG2 HSE cis-reporter, Attagene RNA transcription; actives raise or lower the signal. In outline: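 After a 24 h incubation with test chemical, transfected HepG2 cells were harvested for RNA; reporter transcripts were measured by RT-PCR and capillary electrophoresis. Values reflect gain or loss of signal relative to DMSO.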
Sequence of Heat shock factor protein 1 (Homo sapiens) (Q00613 whole entry, looked up): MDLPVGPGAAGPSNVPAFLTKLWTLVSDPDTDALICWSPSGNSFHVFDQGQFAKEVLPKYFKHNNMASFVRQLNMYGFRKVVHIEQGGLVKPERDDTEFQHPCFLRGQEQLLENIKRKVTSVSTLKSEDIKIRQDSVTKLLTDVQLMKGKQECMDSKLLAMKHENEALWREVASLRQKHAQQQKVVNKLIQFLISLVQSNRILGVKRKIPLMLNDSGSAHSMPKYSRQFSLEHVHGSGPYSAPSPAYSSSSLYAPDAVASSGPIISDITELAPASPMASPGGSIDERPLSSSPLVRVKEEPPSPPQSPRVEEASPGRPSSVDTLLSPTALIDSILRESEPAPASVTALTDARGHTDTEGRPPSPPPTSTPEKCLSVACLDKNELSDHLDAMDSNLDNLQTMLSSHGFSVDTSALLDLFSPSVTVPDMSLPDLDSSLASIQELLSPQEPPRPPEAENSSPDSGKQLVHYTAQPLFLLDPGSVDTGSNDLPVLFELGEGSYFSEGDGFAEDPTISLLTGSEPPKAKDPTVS

A short description of assay [8]: ATG_MRE_CIS: Attagene CIS-FACTORIAL HepG2 Assay for human Metal Responsive Element (MRE) (AID 2282954). As to conditions: HepG2 MRE cis-reporter transcription, Attagene multiplex; actives raise or lower the signal. A digest of the protocol:
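Endogenous MRE-dependent transcription read as reporter mRNA in transiently transfected human HepG2 cells at 24 h. RNA reverse-transcribed, PCR-amplified, labelled and resolved by capillary electrophoresis; gain or loss relative to DMSO.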

The nature of assay [9]: ATG_PBREM_CIS: Attagene CIS-FACTORIAL HepG2 Assay for human Phenobarbital-responsive Enhancer Module (PBREM) (AID 2282955). As to conditions: HepG2 PBREM cis-reporter, Attagene multiplexed transcription; actives raise or lower the signal. In outline: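 HepG2 cells transiently transfected with multiple cis-regulated reporter transcription units; endogenous factor activity at the PBREM element measured as reporter mRNA 24 h after dosing, via RT-PCR and capillary electrophoresis of fluorescent fragments; bidirectional fitting versus DMSO.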

Assay [10] concerns the target Paired box protein Pax-6 (Homo sapiens) (UniProt P26367). Kind of assay: ATG_Pax6_CIS: Attagene CIS-FACTORIAL HepG2 Assay for human Paired Box 6 (PAX6) (AID 2282956). As to conditions: HepG2 CIS-FACTORIAL PAX6 reporter transcription, RNA readout; actives raise or lower the signal. In outline: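 Readout: reporter transcript fluorescence after RT-PCR and capillary electrophoresis. Cells: HepG2, transiently transfected with cis-regulated MRTUs. Exposure 24 h. Gain or loss of signal fitted bidirectionally relative to DMSO.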

Assay [11] is described as follows: ATG_PPRE_CIS: Attagene CIS-FACTORIAL HepG2 Assay for human Peroxisome Proliferator-activated Response Element (PPRE) (AID 2282958). The note with it: HepG2 PPRE cis-element reporter, Attagene transcription factor profiling; actives raise or lower the signal. In outline: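 HepG2 cells transiently transfected with multiplexed cis-element reporter units measure endogenous transcription factor activity. After 24 h compound exposure, reporter mRNA is quantified by RT-PCR, 6-FAM labeling, HpaI digestion and capillary electrophoresis; bidirectional fits are made against DMSO baseline.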

A short description of assay [12]: ATG_RORE_CIS: Attagene CIS-FACTORIAL HepG2 Assay for human RAR-related Orphan Receptor Element (RORE) (AID 2282959). As to conditions: HepG2 Attagene cis-factorial RORE reporter, mRNA; actives raise or lower the signal. A digest of the protocol:
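HepG2 cells transiently transfected with multiple cis-element reporter transcription units, exposed to chemical for 24 h. Reporter mRNA quantified by RT-PCR, 6-FAM primer-extension labeling, HpaI digestion and capillary electrophoresis; bidirectional fit versus DMSO baseline.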

Assay [13] in a line: ATG_Sox_CIS: Attagene CIS-FACTORIAL HepG2 Assay for human SRY-box transcription factor (SOX) (AID 2282960). As to conditions: HepG2 Attagene cis-factorial SOX reporter, mRNA; actives raise or lower the signal. In outline:
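HepG2 cells transiently transfected with cis-element-driven multiple reporter transcription units, dosed 24 h; reporter mRNA measured by RT-PCR, FAM labelling, HpaI digestion and capillary electrophoresis. Bidirectional fit versus DMSO baseline.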

For assay [14], the target named is Transcription factor Sp1 (Homo sapiens) (UniProt P08047). Description: ATG_Sp1_CIS: Attagene CIS-FACTORIAL HepG2 Assay for human Specificity Protein 1 (Sp1) (AID 2282961). As to conditions: HepG2 Sp1 cis-reporter transcription, actives raise or lower the signal. In outline: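 HepG2 cells transiently transfected with multiple reporter transcription units driven by cis-regulatory elements; Sp1-responsive reporter mRNA measured 24 h after dosing by RT-PCR and capillary electrophoresis fluorescence, fitted bidirectionally against DMSO baseline.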
Sequence of Transcription factor Sp1 (Homo sapiens) (P08047 whole entry, looked up): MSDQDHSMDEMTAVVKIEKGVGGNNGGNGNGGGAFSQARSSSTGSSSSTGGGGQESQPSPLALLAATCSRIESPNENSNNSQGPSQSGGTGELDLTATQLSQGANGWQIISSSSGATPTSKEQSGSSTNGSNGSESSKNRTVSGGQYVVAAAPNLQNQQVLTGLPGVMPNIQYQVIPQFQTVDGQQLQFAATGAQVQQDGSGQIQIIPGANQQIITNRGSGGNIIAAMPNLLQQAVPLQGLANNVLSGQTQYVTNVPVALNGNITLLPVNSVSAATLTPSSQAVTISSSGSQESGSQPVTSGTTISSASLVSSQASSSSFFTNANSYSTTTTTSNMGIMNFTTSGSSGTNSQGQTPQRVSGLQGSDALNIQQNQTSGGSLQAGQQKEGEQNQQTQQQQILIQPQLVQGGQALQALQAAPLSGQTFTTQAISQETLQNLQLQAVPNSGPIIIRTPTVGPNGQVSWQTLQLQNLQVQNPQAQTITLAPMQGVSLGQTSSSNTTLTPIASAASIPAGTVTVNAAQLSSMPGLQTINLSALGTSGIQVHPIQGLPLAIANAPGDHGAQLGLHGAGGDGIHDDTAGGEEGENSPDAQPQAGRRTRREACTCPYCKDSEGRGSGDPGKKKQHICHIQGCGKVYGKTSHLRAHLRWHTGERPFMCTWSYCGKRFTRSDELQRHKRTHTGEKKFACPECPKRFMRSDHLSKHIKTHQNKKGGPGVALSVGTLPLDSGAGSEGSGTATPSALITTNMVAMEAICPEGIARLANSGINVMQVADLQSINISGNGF

A short description of assay [15]: ATG_SREBP_CIS: Attagene CIS-FACTORIAL HepG2 Assay for human Sterol Regulatory Element Binding (SREBP) (AID 2282962). As to conditions: HepG2 Attagene cis-factorial SREBP reporter, mRNA; actives raise or lower the signal. A digest of the protocol:
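Readout: fluorescent reporter-transcript peaks resolved by capillary electrophoresis after RT-PCR. Cells were human HepG2 carrying transfected cis-promoter reporter constructs, dosed for 24 h. Gain or loss of signal was fitted against DMSO controls.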

Assay [16] addresses Signal transducer and activator of transcription 3 (Homo sapiens) (UniProt P40763). Description: ATG_STAT3_CIS: Attagene CIS-FACTORIAL HepG2 Assay for human Signal Transducer and Activator of Transcription 3 (STAT3) (AID 2282963). The note with it: HepG2, Attagene cis-factorial STAT3 reporter transcription; actives raise or lower the signal. A digest of the protocol: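 Readout is reporter transcript quantified by RT-PCR and capillary electrophoresis, with 6-FAM primer extension and HpaI digestion. Total RNA is taken 24 h after dosing transiently transfected HepG2 carrying cis-regulated reporter units. Bidirectional fit against DMSO.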

Assay [17] can be described thus: ATG_TCF_b_cat_CIS: Attagene CIS-FACTORIAL HepG2 Assay for human T-Cell-Factor with beta-catenin (TCF/b-cat) (AID 2282965). As to conditions: HepG2 TCF/beta-catenin cis-reporter transcription, actives raise or lower the signal. A digest of the protocol: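 Endogenous TCF/LEF activity read as reporter transcript level via RT-PCR and capillary electrophoresis fluorescence in transfected HepG2, 24 h exposure; gain or loss of signal fitted against DMSO controls.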

A short description of assay [18]: ATG_PXRE_CIS: Attagene CIS-FACTORIAL HepG2 Assay for human Pregnane X Receptor Element (PXRE) (AID 2282957). The note with it: HepG2 Attagene CIS-FACTORIAL PXRE reporter, mRNA; actives raise or lower the signal. In outline: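 Read-out: fluorescence of reporter-specific RT-PCR products resolved by capillary electrophoresis, fitted bidirectionally relative to DMSO. Human HepG2 liver cells carried transfected cis-promoter reporter units and were exposed to chemicals for 24 h.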

Assay [19] can be described thus: ATG_TA_CIS: Attagene CIS-FACTORIAL HepG2 Assay for human TA Basal Promoter (AID 2282964). The note with it: HepG2 Attagene CIS-factorial TA basal promoter reporter; actives raise or lower the signal. A digest of the protocol:
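Multiplexed mRNA reporter assay, HepG2, 24 h. Reporter cDNA amplified, 6-FAM primer-extended, HpaI-cut, CE-sized; DMSO = negative control and baseline.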

Activity calls are given as the source filed them. The calls were made as follows: active = hit-call score of the fitted dose curve at least 0.9, where 1 is the maximum; inactive = score below 0.9.

Sequence of Bile acid receptor (Homo sapiens) (Q96RI1 whole entry, looked up): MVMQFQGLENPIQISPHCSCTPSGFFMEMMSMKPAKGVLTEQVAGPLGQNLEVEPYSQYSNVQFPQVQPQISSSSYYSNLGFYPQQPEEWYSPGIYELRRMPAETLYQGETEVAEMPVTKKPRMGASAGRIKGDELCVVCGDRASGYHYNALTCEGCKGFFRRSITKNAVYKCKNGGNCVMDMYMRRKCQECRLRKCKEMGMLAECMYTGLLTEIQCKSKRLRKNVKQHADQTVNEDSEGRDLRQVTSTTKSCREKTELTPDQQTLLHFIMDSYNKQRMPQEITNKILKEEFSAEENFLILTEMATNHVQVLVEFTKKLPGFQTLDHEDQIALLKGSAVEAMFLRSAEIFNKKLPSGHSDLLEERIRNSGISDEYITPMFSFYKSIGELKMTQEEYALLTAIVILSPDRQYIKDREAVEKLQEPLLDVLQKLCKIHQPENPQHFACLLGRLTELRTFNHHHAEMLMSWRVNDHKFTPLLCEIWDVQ
Sequence of Hepatocyte nuclear factor 6 (Homo sapiens) (Q9UBC0 whole entry, looked up, the tested form may be a part): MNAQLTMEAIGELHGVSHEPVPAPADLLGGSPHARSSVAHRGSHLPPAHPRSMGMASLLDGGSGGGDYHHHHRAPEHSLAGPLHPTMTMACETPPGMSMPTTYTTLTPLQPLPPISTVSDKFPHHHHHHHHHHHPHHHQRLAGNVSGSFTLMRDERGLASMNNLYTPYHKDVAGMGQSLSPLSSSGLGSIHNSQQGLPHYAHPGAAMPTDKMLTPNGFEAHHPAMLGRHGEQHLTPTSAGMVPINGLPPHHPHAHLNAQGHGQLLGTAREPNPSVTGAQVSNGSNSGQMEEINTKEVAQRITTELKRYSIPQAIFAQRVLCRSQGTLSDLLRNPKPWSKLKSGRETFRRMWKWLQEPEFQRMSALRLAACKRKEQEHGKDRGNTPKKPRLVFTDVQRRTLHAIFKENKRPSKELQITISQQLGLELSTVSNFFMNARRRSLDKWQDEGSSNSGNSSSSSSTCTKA
Sequence of Paired box protein Pax-6 (Homo sapiens) (P26367 whole entry, looked up): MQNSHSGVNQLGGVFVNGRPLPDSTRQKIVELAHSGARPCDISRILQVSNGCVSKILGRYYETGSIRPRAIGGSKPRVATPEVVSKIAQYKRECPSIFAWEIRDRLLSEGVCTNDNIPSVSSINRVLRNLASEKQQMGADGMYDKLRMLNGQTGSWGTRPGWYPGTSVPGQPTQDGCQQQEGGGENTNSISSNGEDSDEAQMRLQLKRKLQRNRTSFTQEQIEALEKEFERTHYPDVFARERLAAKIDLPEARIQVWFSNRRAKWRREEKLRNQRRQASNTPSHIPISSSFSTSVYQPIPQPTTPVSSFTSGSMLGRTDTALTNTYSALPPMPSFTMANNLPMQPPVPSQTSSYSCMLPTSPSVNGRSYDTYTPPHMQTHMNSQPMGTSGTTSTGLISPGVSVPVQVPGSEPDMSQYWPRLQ
Sequence of Signal transducer and activator of transcription 3 (Homo sapiens) (P40763 whole entry, looked up): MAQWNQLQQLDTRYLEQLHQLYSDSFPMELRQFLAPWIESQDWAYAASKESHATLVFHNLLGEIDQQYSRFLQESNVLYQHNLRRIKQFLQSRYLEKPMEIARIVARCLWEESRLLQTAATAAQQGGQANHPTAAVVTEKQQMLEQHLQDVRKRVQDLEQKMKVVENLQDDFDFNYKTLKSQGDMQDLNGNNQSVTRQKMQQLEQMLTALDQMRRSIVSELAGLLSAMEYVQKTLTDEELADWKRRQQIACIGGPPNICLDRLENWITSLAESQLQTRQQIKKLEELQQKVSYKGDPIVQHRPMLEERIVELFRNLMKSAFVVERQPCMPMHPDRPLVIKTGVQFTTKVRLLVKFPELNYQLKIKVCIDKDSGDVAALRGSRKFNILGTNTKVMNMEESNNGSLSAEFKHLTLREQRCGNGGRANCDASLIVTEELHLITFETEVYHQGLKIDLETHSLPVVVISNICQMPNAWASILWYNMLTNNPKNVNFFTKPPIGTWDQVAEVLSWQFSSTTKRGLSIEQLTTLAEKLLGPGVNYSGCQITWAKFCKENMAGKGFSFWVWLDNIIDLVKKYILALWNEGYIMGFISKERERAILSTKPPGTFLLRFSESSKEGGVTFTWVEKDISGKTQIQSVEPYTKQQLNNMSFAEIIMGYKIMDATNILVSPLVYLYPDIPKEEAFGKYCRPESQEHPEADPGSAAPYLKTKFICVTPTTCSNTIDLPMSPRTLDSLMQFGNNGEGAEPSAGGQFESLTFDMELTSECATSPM

Regarding `C=COCCCC`, the result in [1], in assay [2], in assay [3], in assay [4], in assay [5] and in assay [6] was inactive. In addition, the molecule was classed as inactive in [7], in [8], in assay [9], in assay [10], in assay [11] and in [12]. The molecule was classed as inactive in assay [13], in [14], in assay [15], in [16] and in [17].

Consider `CC(C)(c1cc(Br)c(OCCO)c(Br)c1)c1cc(Br)c(OCCO)c(Br)c1`, for which the AC50 in assay [1] is 7.14 µM (active); in [2] it was 44.2 µM (active); in [3], 7 µM (active); in assay [4], 22.9 µM (active); in [6], 42.2 µM (active); in [7] it was 21.5 µM (active). Also, the AC50 was 18.4 µM (active) in assay [8]; 17.4 µM (active) in assay [10]; 0.484 µM (active) in assay [18]; 18 µM (active) in assay [15]; 15.3 µM (active) in assay [19]; 7.14 µM (active) in assay [17]. In addition, the molecule was classed as inactive in [5], in [11], in [13], in assay [14] and in assay [16].

On to `CCN(CCC#N)c1ccc(N=Nc2c(Cl)cc([N+](=O)[O-])cc2Cl)cc1`, for which the molecule was called inactive in [1], in assay [2], in [3], in assay [4], in [5] and in [6]. The outcome in assay [7], in assay [8], in assay [9], in assay [10], in [11] and in assay [12] was inactive. Moreover, the molecule was classed as inactive in assay [13], in assay [14], in assay [15], in assay [16], in assay [19] and in assay [17]. Besides, the AC50 in assay [18] was 1.67 µM (active).

As to `O=C(O)c1cc(Cl)cc([N+](=O)[O-])c1Cl`, the result in assay [1], in assay [2], in assay [3], in [4], in assay [5] and in [6] was inactive. Besides, the result in assay [7], in assay [8], in assay [9], in assay [10], in assay [18] and in assay [12] was inactive. The call in [13], in [14], in assay [15], in assay [16], in [19] and in assay [17] was inactive.
